This note sets out measurements from the supplement of paper PMC3545927.

The test deals with furin, P09958. As to the kind of experiment: furin cleavage Z-score vs untreated control; higher = more cleavage, active = 3.5 or more, inactive = 1 or less, 8 variable residues between constant flanks. The method, then:
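Multiplexed peptide-cDNA fusion cleavage assay. 8-mer variable peptides flanked by constant Cys-Ala (N-term) and Ala-Gly-Asn-Ala-Ser-Ala-Ser-Ala (C-term) and conjugated to a cDNA oligonucleotide were bead-immobilised via the N-terminus. They were treated with purified furin at a 1:10 enzyme:substrate ratio in 50 mM HEPES pH 7.5, 1 mM CaCl2, 100 mM NaCl for 7.5, 15 or 30 min. Released cDNA was counted by next-generation sequencing, and log counts versus no-furin controls were lowess-adjusted and converted to robust Z-scores.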

The other results are listed elsewhere or left out. The hit rate among all sequences tested is not known here.

Chain of furin, P09958 (P09958 whole entry, the tested form may be a part): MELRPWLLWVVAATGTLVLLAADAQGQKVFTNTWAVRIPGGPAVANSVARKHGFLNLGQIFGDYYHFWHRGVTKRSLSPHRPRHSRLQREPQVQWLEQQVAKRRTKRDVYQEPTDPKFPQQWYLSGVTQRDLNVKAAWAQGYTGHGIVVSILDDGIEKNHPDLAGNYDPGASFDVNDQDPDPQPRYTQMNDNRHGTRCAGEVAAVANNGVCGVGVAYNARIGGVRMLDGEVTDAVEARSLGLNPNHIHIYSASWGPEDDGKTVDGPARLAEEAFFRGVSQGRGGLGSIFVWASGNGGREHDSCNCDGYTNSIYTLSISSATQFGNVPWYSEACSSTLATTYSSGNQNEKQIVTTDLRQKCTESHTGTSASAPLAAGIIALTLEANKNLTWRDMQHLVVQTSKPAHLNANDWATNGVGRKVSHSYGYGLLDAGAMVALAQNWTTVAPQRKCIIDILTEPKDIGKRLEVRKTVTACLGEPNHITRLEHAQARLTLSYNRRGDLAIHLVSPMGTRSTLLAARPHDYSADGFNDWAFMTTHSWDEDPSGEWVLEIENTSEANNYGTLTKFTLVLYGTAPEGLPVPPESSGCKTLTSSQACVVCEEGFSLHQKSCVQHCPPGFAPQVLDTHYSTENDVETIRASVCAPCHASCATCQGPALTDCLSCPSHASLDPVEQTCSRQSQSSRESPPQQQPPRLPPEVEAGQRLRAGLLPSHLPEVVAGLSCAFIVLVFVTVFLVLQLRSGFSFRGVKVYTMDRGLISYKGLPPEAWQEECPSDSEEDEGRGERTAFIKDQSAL

B1: FS-760 (peptide)
chain: CADSGRKTRSAGNASASA
For the sequence B1, the “furin cleavage Z-score” value by setting is: (7.5 min) 9.82 (active); (15 min) 12.7 (active); (30 min) 9.11 (active).

B2: FS-955 (peptide)
chain: CARMWRKTRSAGNASASA
As to B2, the “furin cleavage Z-score” value (7.5 min) is 13.5 (active), the “furin cleavage Z-score” value (15 min) is 13.7 (active) and the “furin cleavage Z-score” value (30 min) is 10.7 (active).

B3: FS-1396 (peptide)
chain: CARFWRKTRSAGNASASA
For B3, the “furin cleavage Z-score” value is, setting by setting: (7.5 min) 13 (active); (15 min) 13.8 (active); (30 min) 10.1 (active).

B4: HC855 (peptide)
chain: CARHLIFCHSAGNASASA
Regarding B4, the “furin cleavage Z-score” value is -0.853 (inactive) (7.5 min), 0.266 (inactive) (15 min) and 0.481 (inactive) (30 min).

B5: FS-2629 (peptide)
chain: CADSGRAYLPAGNASASA
Consider B5, for which the “furin cleavage Z-score” value by setting is: (7.5 min) -0.794 (inactive); (15 min) -0.681 (inactive); (30 min) -1.79 (inactive).

B6: FS-857 (peptide)
chain: CARHMRMTRSAGNASASA
For B6, the “furin cleavage Z-score” value by setting is: (7.5 min) 13.4 (active); (15 min) 13.6 (active); (30 min) 9.7 (active).

B7: HC1183 (peptide)
chain: CARIVGPRTCAGNASASA
With B7, the “furin cleavage Z-score” value runs as follows: (7.5 min) 0.967 (inactive); (15 min) -0.921 (inactive); (30 min) -0.233 (inactive).

B8: HC2309 (peptide)
chain: CAYVPCHRPSAGNASASA
For B8, the “furin cleavage Z-score” value (7.5 min) came to 1.57, the “furin cleavage Z-score” value (15 min) was -0.807 (inactive) and the “furin cleavage Z-score” value (30 min) is 0.069 (inactive).

B9: HC331 (peptide)
chain: CAPQAILDMIAGNASASA
As to B9, the “furin cleavage Z-score” value runs as follows: (7.5 min) -0.162 (inactive); (15 min) -2.41 (inactive); (30 min) -1.52 (inactive).

B10: HC551 (peptide)
chain: CAKWVPGAVYAGNASASA
Take B10: the “furin cleavage Z-score” value reads like this: (7.5 min) -1.17 (inactive); (15 min) -1.76 (inactive); (30 min) -0.384 (inactive).

B11: HC15 (peptide)
chain: CAMEESSQHLAGNASASA
For the sequence B11, the “furin cleavage Z-score” value is, setting by setting: (7.5 min) 0.403 (inactive); (15 min) 2.52; (30 min) 1.06.

B12: HC2302 (peptide)
chain: CADQEVVTSTAGNASASA
B12: the “furin cleavage Z-score” value (7.5 min) is -0.902 (inactive), the “furin cleavage Z-score” value (15 min) was -1.54 (inactive) and the “furin cleavage Z-score” value (30 min) is -1.12 (inactive).

B13: FS-954 (peptide)
chain: CARMWRKNRSAGNASASA
In the case of B13, the “furin cleavage Z-score” value is 7.39 (active) (7.5 min), 10 (active) (15 min) and 7.6 (active) (30 min).

B14: FS-158 (peptide)
chain: CAFQARLTRSAGNASASA
B14: the “furin cleavage Z-score” value (7.5 min) was 10.8 (active), the “furin cleavage Z-score” value (15 min) is 11.5 (active) and the “furin cleavage Z-score” value (30 min) is 9.98 (active).

B15: HC1699 (peptide)
chain: CAMPECSQHLAGNASASA
Regarding B15, the “furin cleavage Z-score” value by setting is: (7.5 min) -0.692 (inactive); (15 min) -0.28 (inactive); (30 min) -0.904 (inactive).

B16: HC713 (peptide)
chain: CADQDLVGWPAGNASASA
Take B16: the “furin cleavage Z-score” value (7.5 min) was -0.0765 (inactive), the “furin cleavage Z-score” value (15 min) is -0.565 (inactive) and the “furin cleavage Z-score” value (30 min) was 0.238 (inactive).

B17: FS-2603 (peptide)
chain: CARSKRAAPAAGNASASA
For B17, the “furin cleavage Z-score” value runs as follows: (7.5 min) 11.1 (active); (15 min) 9.91 (active); (30 min) 8.19 (active).

B18: HC1281 (peptide)
chain: CAITRVESENAGNASASA
B18: the “furin cleavage Z-score” value reads like this: (7.5 min) -1.51 (inactive); (15 min) -1.29 (inactive); (30 min) 0.308 (inactive).

B19: FS-1935 (peptide)
chain: CARTKRELENAGNASASA
As to B19, the “furin cleavage Z-score” value reads like this: (7.5 min) 14.2 (active); (15 min) 14.2 (active); (30 min) 11.6 (active).

B20: FS-2604 (peptide)
chain: CARSKRALKQAGNASASA
B20: the “furin cleavage Z-score” value runs as follows: (7.5 min) 8.45 (active); (15 min) 11.8 (active); (30 min) 8.31 (active).

B21: FS-1690 (peptide)
chain: CARDKRALKQAGNASASA
As to B21, the “furin cleavage Z-score” value is 5.74 (active) (7.5 min), 8.75 (active) (15 min) and 8.98 (active) (30 min).

B22: HC532 (peptide)
chain: CAQAEAALENAGNASASA
Turning to B22, the “furin cleavage Z-score” value (7.5 min) was 0.288 (inactive), the “furin cleavage Z-score” value (15 min) is -0.4 (inactive) and the “furin cleavage Z-score” value (30 min) is -1.4 (inactive).

B23: FS-2458 (peptide)
chain: CARSKKDFEAAGNASASA
In the case of B23, the “furin cleavage Z-score” value is, setting by setting: (7.5 min) 0.38 (inactive); (15 min) -0.117 (inactive); (30 min) -0.363 (inactive).

B24: HC22 (peptide)
chain: CAMEECGQHLAGNASASA
As for B24, the “furin cleavage Z-score” value (7.5 min) is 0.622 (inactive), the “furin cleavage Z-score” value (15 min) was 0.186 (inactive) and the “furin cleavage Z-score” value (30 min) was 1.5.

B25: FS-3217 (peptide)
chain: CARDKRLAYSAGNASASA
Regarding B25, the “furin cleavage Z-score” value (7.5 min) was -0.235 (inactive), the “furin cleavage Z-score” value (15 min) is -0.255 (inactive) and the “furin cleavage Z-score” value (30 min) was 0.271 (inactive).

B26: FS-3170 (peptide)
chain: CARSKRRKYVAGNASASA
With B26, the “furin cleavage Z-score” value is -1.22 (inactive) (7.5 min), -0.271 (inactive) (15 min) and 0.492 (inactive) (30 min).

B27: FS-2808 (peptide)
chain: CARSKRASYVAGNASASA
For B27, the “furin cleavage Z-score” value is 5.25 (active) (7.5 min), 9.12 (active) (15 min) and 8.21 (active) (30 min).

B28: FS-1945 (peptide)
chain: CARDKRSALQAGNASASA
Regarding B28, the “furin cleavage Z-score” value is 8.56 (active) (7.5 min), 10.4 (active) (15 min) and 8.42 (active) (30 min).

B29: FS-2304 (peptide)
chain: CARSKRKKEVAGNASASA
Regarding B29, the “furin cleavage Z-score” value (7.5 min) amounted to 1.21, the “furin cleavage Z-score” value (15 min) is -0.317 (inactive) and the “furin cleavage Z-score” value (30 min) was -0.337 (inactive).

B30: FS-3101 (peptide)
chain: CARSYRYALQAGNASASA
Regarding B30, the “furin cleavage Z-score” value is 2.16 (7.5 min), -0.873 (inactive) (15 min) and -0.277 (inactive) (30 min).

B31: FS-2652 (peptide)
chain: CARDKRWVKYAGNASASA
Regarding B31, the “furin cleavage Z-score” value by setting is: (7.5 min) 0.63 (inactive); (15 min) 2.15; (30 min) 6.84 (active).

B32: FS-2133 (peptide)
chain: CARDKKSLLQAGNASASA
Consider B32, for which the “furin cleavage Z-score” value by setting is: (7.5 min) 0.497 (inactive); (15 min) 0.302 (inactive); (30 min) -0.611 (inactive).

B33: FS-2807 (peptide)
chain: CARSKRAQTQAGNASASA
On to B33, for which the “furin cleavage Z-score” value runs as follows: (7.5 min) 3.83 (active); (15 min) 4.65 (active); (30 min) 3.76 (active).

B34: HC1629 (peptide)
chain: CARAAICGKYAGNASASA
With B34, the “furin cleavage Z-score” value runs as follows: (7.5 min) -0.897 (inactive); (15 min) -0.988 (inactive); (30 min) -0.655 (inactive).

B35: FS-3207 (peptide)
chain: CARSKRREMQAGNASASA
Consider B35, for which the “furin cleavage Z-score” value reads like this: (7.5 min) 0.975 (inactive); (15 min) 0.582 (inactive); (30 min) 0.62 (inactive).

B36: HC1819 (peptide)
chain: CADPMEECSQAGNASASA
On to B36, for which the “furin cleavage Z-score” value by setting is: (7.5 min) 0.273 (inactive); (15 min) -1.88 (inactive); (30 min) -0.65 (inactive).

B37: HC2445 (peptide)
chain: CAELEVPCHRAGNASASA
For B37, the “furin cleavage Z-score” value reads like this: (7.5 min) 0.172 (inactive); (15 min) 0.852 (inactive); (30 min) 0.435 (inactive).

B38: HC1478 (peptide)
chain: CAMGFSYDTRAGNASASA
On to B38, for which the “furin cleavage Z-score” value (7.5 min) was -0.658 (inactive), the “furin cleavage Z-score” value (15 min) is -1.06 (inactive) and the “furin cleavage Z-score” value (30 min) was -0.421 (inactive).

B39: HC1866 (peptide)
chain: CATTMCSGSWAGNASASA
With B39, the “furin cleavage Z-score” value is -0.934 (inactive) (7.5 min), -1.58 (inactive) (15 min) and -0.286 (inactive) (30 min).

B40: HC2090 (peptide)
chain: CAVVCCSMSVAGNASASA
For B40, the “furin cleavage Z-score” value (7.5 min) was -0.627 (inactive), the “furin cleavage Z-score” value (15 min) was 0.955 (inactive) and the “furin cleavage Z-score” value (30 min) was 1.16.

B41: FS-1691 (peptide)
chain: CARDKRKLGAAGNASASA
Turning to B41, the “furin cleavage Z-score” value by setting is: (7.5 min) -0.964 (inactive); (15 min) 0.648 (inactive); (30 min) 1.45.

B42: FS-2523 (peptide)
chain: CARSKRALENAGNASASA
B42: the “furin cleavage Z-score” value reads like this: (7.5 min) 9.22 (active); (15 min) 11 (active); (30 min) 8.18 (active).

B43: FS-3084 (peptide)
chain: CARSKRGTEDAGNASASA
B43: the “furin cleavage Z-score” value is 8.96 (active) (7.5 min), 9.33 (active) (15 min) and 8.39 (active) (30 min).

B44: FS-2205 (peptide)
chain: CARDKRKQRQAGNASASA
With B44, the “furin cleavage Z-score” value (7.5 min) was 1.77, the “furin cleavage Z-score” value (15 min) is 4.76 (active) and the “furin cleavage Z-score” value (30 min) was found to be 3.43.

B45: FS-1929 (peptide)
chain: CARSKRIWLDAGNASASA
Take B45: the “furin cleavage Z-score” value was 0.312 (inactive) (7.5 min), 0.0956 (inactive) (15 min) and 0.362 (inactive) (30 min).

B46: FS-2525 (peptide)
chain: CARSKRVLWDAGNASASA
B46: the “furin cleavage Z-score” value (7.5 min) was -1.38 (inactive), the “furin cleavage Z-score” value (15 min) is -1.33 (inactive) and the “furin cleavage Z-score” value (30 min) was -0.22 (inactive).

B47: FS-2306 (peptide)
chain: CARSKRRDANAGNASASA
Take B47: the “furin cleavage Z-score” value is -0.438 (inactive) (7.5 min), 0.401 (inactive) (15 min) and 2.07 (30 min).
